Sampled rows, rich in hits. Any-hit rate of the full collection: about 1.8%.
LANA-H2A inh – blocks KSHV LANA binding to histone H2A/H2B; Q9QR71; cell-free LANA-H2A/H2B peptide, fluorescence polarization; inhibition, % (test concentration not listed); 320,000 compounds, 0.6% hits; AID 2629; in the data active = inhibition mostly above about 10%, no sharp cut-off; inactive = mostly below about 6.7%
TLR4 MyD88 comp – blocks binding of human TLR4 to MyD88. O00206+Q99836. HeLa CL3-4 TLR4/MyD88 BLA complementation, FRET ratio. inhibition, % at 8.4 µM. 200,000 compounds, 0.18% hits; in the data active = inhibition above about 25%;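 note: 0% = vehicle and 100% = reference inhibitor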
NOD2 RIPK2 PPI – blocks binding of human NOD2 to RIPK2 | O43353 | CHO BLA complementation NOD2-RIPK2, CCF4 ratio | 360,000 compounds, 0.38% hits | inhibition, % at 4.98 µM; in the data active = inhibition above about 21%;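 note: 0% = vehicle only and 100% = reference blocker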
TLR9-MyD88 inh – blocks human TLR9 binding to MyD88; Q9NR96+Q99836; inhibition, % at 4.98 µM; CHO BLA complementation TLR9-MyD88, CCF4 FRET ratio; 340,000 compounds, 0.21% hits; AID 504734;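 active = inhibition above the mean over all tested compounds plus 3 SD, cut at about 21% in these data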;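 note: 0% = DMSO only wells and 100% = clavulanate BLA inhibitor control wells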
Rtt109 HAT inh – C. albicans Rtt109 histone acetyltransferase inhibition; 330,000 compounds, 0.16% hits; AID 540336; purified Rtt109/Vps75, ThioGlo CoA-SH fluorescence, 4 h; inhibition, % at 34.9 µM;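 active = inhibition of at least 50% in every replicate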
m5-HT2A agonist – agonists of mouse serotonin 5-HT2A receptor (HTR2A). activation, % at 7.6 µM. 360,000 compounds, 0.66% hits. AID 624169. CHO-K1 mHTR2A beta-arrestin complementation, luminescence; percent of 30 µM serotonin response;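 active = activation above a run cutoff, the mean activation of all tested compounds plus 3 SD, cut at about 14% in these data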;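 note: 0% = plate median of compound wells and 100% = 30 µM serotonin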
TLR9-MyD88 cf – TLR9-MyD88 interaction inhibition, confirmation | shares compounds with TLR9-MyD88 inh | CHO TLR9/MyD88 BLA complementation, CCF4 FRET ratio | inhibition, % at 4.98 µM | 680 compounds, 51% hits;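 active = mean inhibition across three repeats above about 21% taken from the earlier screen, limit read from the data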;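 note: blue over green emission ratio reports constitutive TLR9 MyD88 association via BLA complementation; 0% = DMSO vehicle wells and 100% = clavulanate BLA inhibitor wells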
Target sequence (Q9NR96 whole entry, looked up): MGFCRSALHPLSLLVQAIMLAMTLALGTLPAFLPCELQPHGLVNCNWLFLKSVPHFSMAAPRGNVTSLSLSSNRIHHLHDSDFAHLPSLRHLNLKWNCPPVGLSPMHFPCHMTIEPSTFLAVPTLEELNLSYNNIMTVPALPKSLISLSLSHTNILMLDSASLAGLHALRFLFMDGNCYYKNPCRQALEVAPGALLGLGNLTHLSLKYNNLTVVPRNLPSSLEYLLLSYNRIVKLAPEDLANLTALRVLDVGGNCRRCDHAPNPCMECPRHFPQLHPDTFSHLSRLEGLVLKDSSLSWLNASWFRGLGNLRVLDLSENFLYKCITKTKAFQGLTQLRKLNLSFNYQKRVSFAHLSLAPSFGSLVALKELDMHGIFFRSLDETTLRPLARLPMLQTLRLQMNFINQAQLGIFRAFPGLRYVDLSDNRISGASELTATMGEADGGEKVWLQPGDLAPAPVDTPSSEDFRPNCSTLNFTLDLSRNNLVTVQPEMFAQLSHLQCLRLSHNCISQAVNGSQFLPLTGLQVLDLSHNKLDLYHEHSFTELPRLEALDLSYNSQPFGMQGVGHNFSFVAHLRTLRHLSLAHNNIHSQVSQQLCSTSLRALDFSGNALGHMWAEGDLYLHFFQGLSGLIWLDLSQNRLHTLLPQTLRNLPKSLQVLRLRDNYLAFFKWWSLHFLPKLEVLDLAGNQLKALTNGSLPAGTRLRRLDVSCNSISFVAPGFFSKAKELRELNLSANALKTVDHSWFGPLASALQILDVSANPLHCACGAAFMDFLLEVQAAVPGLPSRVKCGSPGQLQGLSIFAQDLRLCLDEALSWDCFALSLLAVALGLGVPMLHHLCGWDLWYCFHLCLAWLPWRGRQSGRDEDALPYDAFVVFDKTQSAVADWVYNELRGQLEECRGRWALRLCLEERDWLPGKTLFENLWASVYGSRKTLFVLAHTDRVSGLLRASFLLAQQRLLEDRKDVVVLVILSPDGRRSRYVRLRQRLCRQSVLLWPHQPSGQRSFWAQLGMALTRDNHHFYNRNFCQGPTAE
BLA counter – counter-screen for TLR9-MyD88 inhibitors: non-selective beta-lactamase inhibitors; shares compounds with TLR9-MyD88 inh; CHO-BLA cells, CCF4 FRET ratio, BLA reporter; inhibition, % at 4.98 µM; 680 compounds, 7% hits;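 active = mean inhibition above a 50% cutoff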;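 note: counterscreen of TLR9-MyD88 hits on CMV-driven BLA in CHO-K1 cells; 0% = DMSO alone and 100% = clavulanate blocking BLA; higher means less blue over green ratio so more BLA blockade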
TLR9 CHO cytotox – CHO cell toxicity counter-screen for TLR9-MyD88 inhibitors; TLR9-MyD88 CHO cells cytotoxicity, luminescence; AID 588336; shares compounds with TLR9-MyD88 inh; 680 compounds, 39% hits; inhibition, % at 4.98 µM; in the data active = inhibition above about 11%
An asterisk follows results filed as active; i = inactive; x = not tested or not shown.

SMILES	LANA-H2A inh	TLR4 MyD88 comp	NOD2 RIPK2 PPI	TLR9-MyD88 inh	Rtt109 HAT inh	m5-HT2A agonist	TLR9-MyD88 cf	BLA counter	TLR9 CHO cytotox
COc1ccc(C(C)(O)c2nc(-c3ccc(S(C)(=O)=O)cc3)cs2)cc1 (stereo unspecified)	x	x	-7.5	x	x	-4.7	x	x	x
O=Nc1c(O)n(Cc2ccc(Cl)cc2Cl)c2ccccc12	-1.4	0.1	16.0	33.3*	-9.0	7.8	22.6*	20.3	1.8
N#CCc1ccc(NC(=O)CSc2nnc(C3CC3)n2C2CC2)cc1	-0.5	x	-0.3	-3.5	0.9	0.4	x	x	x
CCn1nc(-c2ccccc2)c2nc3ccccc3nc21	7.4	24.9	9.7	25.2*	-60.0	1.3	35.4*	34.4	4.0
O=[N+]([O-])c1ccc(C=CC=Cc2ccccc2)cc1	x	x	5.8	24.5*	x	-0.3	16.6	20.4	-3.2
Cc1ccc(-n2[nH]c(C)c(/C=N/c3ccccn3)c2=O)cc1	-8.8	-16.8	-3.5	2.7	1.9	3.9	x	x	x
COc1ccc(C(=O)/C=C/c2ccc(O)cc2)c2c1CC(O)C(C)(C)O2 (stereo unspecified)	x	x	3.5	22.8*	19.0	-9.8	5.8	4.5	4.9
Cc1ccc(Cn2c(N3CCN(C)CC3)nc3c2c(=O)[nH]c(=O)n3C)cc1	4.4	x	-4.9	-0.7	0.7	-5.0	x	x	x
S=c1[nH]nc(-c2cccnc2)n1Cc1ccccc1	-0.4	-4.0	2.4	23.9*	2.2	0.3	-3.1	-3.7	-2.7
CC1CN(C)C(C)c2c1oc1ccc(N)cc21 (stereo unspecified)	-0.5	-2.9	-0.9	4.1	21.4	2.2	x	x	x
COc1ccc(CN2CCC(CNC(=O)NC3CCCCC3)CC2)cc1	-0.9	6.0	2.2	22.1*	-4.3	1.4	-1.2	2.1	0.0
CSC1=NSC2=NC(=O)/C(=C\c3coc4ccccc4c3=O)C(=N)N12	9.3	10.0	5.8	-2.5	-5.1	4.2	x	x	x
Cc1ccc(Cn2c(O)c(N=O)c3ccccc32)cc1	-4.2	9.3	12.9	24.4*	4.3	-4.8	0.8	3.3	5.1
c1cc(-c2ccc3nncn3c2)ccc1CN1CCOCC1	x	x	-4.3	x	x	4.8	x	x	x
CCc1cc(C(=O)N2CCN(S(=O)(=O)c3cc(C)ccc3C)CC2)sc1C	10.8	x	4.2	-10.1	-3.3	-1.4	x	x	x
COCCN(C(=O)COC(=O)c1ccc(Br)o1)c1c(N)n(Cc2ccccc2)c(=O)[nH]c1=O	x	x	-7.3	2.6	x	6.3	x	x	x
O=C(NCc1ccccc1)c1cc(C2CCCCN2C(=O)c2ccc(Cl)cc2)on1 (stereo unspecified)	x	x	-0.8	x	x	-1.0	x	x	x
CN1CCN(C(=O)CSc2nc(-c3cccs3)cc(-c3cccs3)c2C#N)CC1	0.1	-10.3	17.7	23.7*	3.9	-6.1	20.7	18.9	5.2
CSCCC(C(=O)OCC(=O)c1ccc(C)c(C)c1)N1C(=O)c2cc(Cl)c(Cl)cc2C1=O (stereo unspecified)	-1.7	-11.4	-8.5	21.6*	2.2	6.9	-0.9	-2.7	1.9
COc1ccc(-n2c(SCC(=O)C(C)(C)C)nc3c(sc(=S)n3-c3ccccc3)c2=O)c(OC)c1	0.8	x	0.2	-5.3	2.6	2.1	x	x	x
CN(C)S(=O)(=O)c1cccc(NC(=O)c2cc([N+](=O)[O-])ccc2N2CCCCC2)c1	i	x	7.9	21.6*	-10.8	-8.2	1.4	2.1	4.4
COC(=O)c1cnc(Nc2nc(CN)cs2)nc1C(F)(F)F	x	x	1.5	x	x	4.9	x	x	x
COc1ccc(C(=O)/C(=C\c2ccco2)N2C=CC=CC2=C(C#N)C#N)cc1	2.4	5.8	85.1*	27.8*	25.2	-5.2	19.1	9.2	96.3*
CCCCN(C(=O)CSc1nnc(-c2ccccc2)n1C)c1c(N)n(Cc2ccccc2)c(=O)[nH]c1=O	0.5	0.0	1.8	20.9*	-10.5	3.2	-1.0	-0.6	1.0
O=C(NCc1ccco1)C1CCC(N2C(=O)C3C4CCC(C4)C3C2=O)CC1 (stereo unspecified)	-4.9	-7.2	-6.4	1.0	2.5	0.7	x	x	x
SMILES	LANA-H2A inh	TLR4 MyD88 comp	NOD2 RIPK2 PPI	TLR9-MyD88 inh	Rtt109 HAT inh	m5-HT2A agonist	TLR9-MyD88 cf	BLA counter	TLR9 CHO cytotox
CCOC(=O)C1CCCN(C(=O)c2cc3c(-c4cccc(OC)c4)nn(C)c3s2)C1 (stereo unspecified)	3.6	-5.1	4.9	28.2*	23.4	2.0	3.3	-2.1	27.2*
Fc1cccc(/C=N/Nc2ccc(Cl)nn2)c1	-2.9	x	5.3	22.9*	8.4	-7.1	1.7	-0.4	2.9
CSc1ccccc1CNc1nc(NCC2CC2)nc2ccsc12	x	x	-0.3	x	x	-10.9	x	x	x
COc1ccc(S(=O)(=O)N2CCC(NC(=O)C3CCCCC3)CC2)cc1	-0.8	x	4.4	20.8*	-5.9	1.4	-35.0	0.9	-3.0
Cc1oc(-c2cc(F)ccc2F)nc1CN1CCN(c2cnccn2)CC1	-0.1	-1.9	1.2	21.7*	0.6	-1.2	-1.6	-2.5	1.6
COc1cccc(C2=CC(c3ccc(OC)c(OC)c3OC)n3nnnc3N2)c1 (stereo unspecified)	0.1	1.2	15.1	21.8*	-2.6	-3.2	2.8	4.0	2.9
O=[N+]([O-])c1ccc2c(c1)C=C1CCCCC1(N1CCCCC1)O2 (stereo unspecified)	1.6	6.5	-13.6	24.4*	-4.2	1.3	-8.3	-4.9	-1.3
C/C(Cl)=C\Cn1c(O)c(N=O)c2ccccc21	-1.0	8.5	19.0	21.3*	9.4	7.6	9.3	10.7	1.9
CCN(CC)C(=O)c1[nH]cnc1C(=O)Nc1ccccc1F	x	x	-11.1	-3.2	x	-1.3	x	x	x
COc1ccccc1C(=O)Nc1onc(C)c1C#N	5.1	7.4	-5.7	22.2*	-4.4	8.9	-0.6	-2.4	-1.7
CCOC(=O)c1ccc(N2C(=O)c3n[nH]c(C)c3C2c2ccc(OC)c(OC)c2)cc1 (stereo unspecified)	-0.4	-8.1	7.9	-4.6	3.3	-3.7	x	x	x
CCc1nc2ccc(C(=O)Nc3cccc(OC)c3)cn2c1N(CC)CCOC	x	x	9.4	x	x	-6.5	x	x	x
CCN(CC(=O)Nc1ccc2c(c1)OCCO2)C(=O)/C=C/c1cccc(Br)c1	7.2	x	7.9	5.7	-3.3	-5.8	x	x	x

Compound activity: PubChem, several laboratories
